# Laboratory results: the antibiotic and cytotoxicity screens of Wong et al. (2023)
# Among all 39,000 compounds or so, about 3,300 (8.5%) were called active. The sample holds actives, similar compounds and a random draw of the others, so the mix is not that of the screen.
# Test system: HepG2
# Experiment: cytotoxicity call (relative viability < 0.9)
# Conditions: 10 µM
row,SMILES,cytotoxicity call
1,CCc1nc2ccc(C(=O)NC3CCN(Cc4ccccc4)CC3)cn2c1N(C)CCN1CCOCC1,inactive
2,C[C@@H]1CCCCO[C@H](CN(C)C(=O)CCC(F)(F)F)[C@@H](C)CN([C@H](C)CO)C(=O)c2cc(NC(=O)Nc3ccccc3)ccc2O1,inactive
3,C[C@H]1CCCCO[C@H](CN(C)Cc2ccc(Cl)c(Cl)c2)[C@@H](C)CN([C@@H](C)CO)C(=O)c2cc(NC(=O)NC3CCCCC3)ccc2O1,inactive
4,COc1ccc(C)c2c1CCCC2=O,inactive
5,C[C@H]1CN([C@@H](C)CO)C(=O)Cc2cc(NC(=O)Nc3cc(Cl)cc(Cl)c3)ccc2O[C@H]1CN(C)S(=O)(=O)c1ccc(Oc2ccccc2)cc1,active
6,Nc1ncnc2c1ncn2[C@@H]1O[C@H](CO)C[C@H]1O,inactive
7,Cc1noc(C)c1S(=O)(=O)N(C)C[C@H]1Oc2ccc(NC(=O)NC(C)C)cc2CC(=O)N([C@H](C)CO)C[C@@H]1C,inactive
8,COc1ccc(NC(=O)N(C)C[C@H]2OCCCC[C@H](C)Oc3ccc(NC(=O)CCC(F)(F)F)cc3C(=O)N([C@@H](C)CO)C[C@@H]2C)cc1,inactive
9,C[C@@H]1CN([C@@H](C)CO)C(=O)Cc2cc(NC(=O)C3CCCCC3)ccc2O[C@@H]1CN(C)S(=O)(=O)c1cn(C)cn1,inactive
10,COCCOC(=O)N1C(=O)[C@@]2(c3cc(C#CC4(O)CCCCCC4)ccc31)[C@H](C(=O)N1CCN(c3ncccn3)CC1)[C@H]1C(=O)O[C@H](c3ccccc3)[C@H](c3ccccc3)N1[C@@H]2c1ccc(OCCO)cc1,inactive
11,COC(=O)c1cn(C)cn1,inactive
12,C[C@@H](N)c1cnn(-c2ccccc2F)c1,inactive
13,C[C@@H]1CCCCO[C@H](CN(C)Cc2ccc(Cl)c(Cl)c2)[C@@H](C)CN([C@H](C)CO)C(=O)c2cc(NS(C)(=O)=O)ccc2O1,inactive
14,C[C@@H]1CCCCO[C@H](CN(C)CC2CC2)[C@H](C)CN([C@H](C)CO)C(=O)c2cc(NC(=O)Nc3ccc(C(F)(F)F)cc3)ccc2O1,active
15,CC(C)OC(=O)OCOP(=O)(CO[C@H](C)Cn1cnc2c(N)ncnc21)OCOC(=O)OC(C)C,inactive
16,CCOC(=O)c1c(CN2CCN(c3ccccc3C)CC2)n(-c2ccccc2)c2cc(Br)c(O)cc12,inactive
17,C[C@H](CO)N1C[C@H](C)[C@H](CN(C)Cc2cncnc2)Oc2cc(C#CC3CCCC3)ccc2S1(=O)=O,inactive
18,C[C@@H]1CCCCO[C@H](CN(C)Cc2ccc(Cl)c(Cl)c2)[C@@H](C)CN([C@@H](C)CO)C(=O)c2cc(NS(=O)(=O)c3ccccc3)ccc2O1,active
19,C[C@H]1CN([C@@H](C)CO)C(=O)c2cc(NC(=O)Cc3ccccc3)ccc2O[C@H]1CN(C)Cc1ccc(Oc2ccccc2)cc1,inactive
20,C#CCN1C(=O)N(C(=O)c2ccccc2)[C@@]2(COCc3ccc(OC)cc3)Oc3ccccc3[C@@H]1[C@H]2CO[Si](C)(C)C(C)(C)C,inactive
21,O=C(C[C@@H]1C[C@H]2c3cc(NS(=O)(=O)c4ccc(F)cc4)ccc3O[C@H]2[C@H](CO)O1)NC1CCCC1,inactive
22,Cc1ccc(S(=O)(=O)N(C)C[C@H]2Oc3ccc(NS(C)(=O)=O)cc3CC(=O)N([C@@H](C)CO)C[C@H]2C)cc1,inactive

row,SMILES,cytotoxicity call
1,NCCSC12CC3CC(CC(C3)C1)C2,inactive
2,C[C@@H]1CN([C@@H](C)CO)C(=O)c2cc(NC(=O)Nc3cccc4ccccc34)ccc2O[C@H]1CN(C)Cc1ccccc1,inactive
3,Cc1ccc(-c2ccc3c(c2)O[C@@H](CN(C)C(=O)CN(C)C)[C@H](C)CN([C@@H](C)CO)S3(=O)=O)cc1,inactive
4,Cc1noc(C)c1S(=O)(=O)N(C)C[C@H]1OCCCC[C@H](C)Oc2ccc(NC(=O)Nc3ccccc3)cc2C(=O)N([C@H](C)CO)C[C@H]1C,inactive
5,COc1ccc(NC(=O)N(C)C[C@@H]2Oc3ccc(NS(C)(=O)=O)cc3CC(=O)N([C@H](C)CO)C[C@@H]2C)cc1,inactive
6,C[C@H]1CCCCO[C@@H](CN(C)CC2CCCCC2)[C@@H](C)CN([C@@H](C)CO)C(=O)c2cc(NS(=O)(=O)c3ccc(F)cc3)ccc2O1,inactive
7,CN1C(=O)c2cc(NC(=O)C3CCOCC3)ccc2OC[C@H]2O[C@H](CC(=O)NCc3ccccc3F)CC[C@H]21,inactive
8,Cn1c(=O)c2c(nc(N3CCNCC3)n2CC(=O)c2ccc(Cl)cc2)n(C)c1=O,inactive
9,CN1CCN(C(=O)C[C@H]2CC[C@H]3[C@@H](COC[C@H](O)CN3Cc3ccc(Oc4ccccc4)cc3)O2)CC1,inactive
10,C[C@H]1CCCCO[C@@H](CN(C)Cc2ccc(C(F)(F)F)cc2)[C@@H](C)CN([C@@H](C)CO)C(=O)c2cc(NS(=O)(=O)c3ccc(Cl)cc3)ccc2O1,inactive
11,C[C@@H]1CN([C@@H](C)CO)C(=O)c2cccc(NS(=O)(=O)c3cn(C)cn3)c2O[C@@H]1CN(C)Cc1ccncc1,inactive
12,COc1ccc(S(=O)(=O)N[C@@H]2C=C[C@H](CC(=O)N3CCN(c4ccccc4)CC3)O[C@H]2CO)cc1,inactive
13,Cc1noc(C)c1S(=O)(=O)Nc1ccc2c(c1)C(=O)N([C@@H](C)CO)C[C@H](C)[C@@H](CN(C)Cc1ccc(C(=O)Nc3ccccc3N)cc1)OCCCC[C@@H](C)O2,inactive
14,Cn1c(=O)c(F)c(Nc2ccc(I)cc2F)c2c(=O)n(C[C@@H](O)CO)cnc21,active
15,C[C@H]1CCCCO[C@@H](CN(C)S(=O)(=O)c2cccs2)[C@@H](C)CN([C@@H](C)CO)C(=O)c2cc(NC(=O)Nc3ccc(F)cc3)ccc2O1,active
16,CCOC(=O)Cn1cc(F)c(=O)[nH]c1=O,inactive
17,C[C@@H]1CCCCO[C@@H](CN(C)C(=O)NC2CCCCC2)[C@H](C)CN([C@@H](C)CO)C(=O)c2cc(NC(=O)CCCCCC(=O)Nc3ccccc3N)ccc2O1,inactive
18,CS(=O)(=O)[O-].C[n+]1ccccc1C=NO,inactive
19,CN1C(=O)c2cc(NC(=O)c3ccc(F)c(F)c3)ccc2OC[C@H]2O[C@@H](CC(=O)N3CCOCC3)CC[C@@H]21,inactive
20,CS(=O)(=O)N1CC[C@]2(COCc3cnc(N4CCOCC4)nc32)C1,inactive
21,O=C(N[C@H](c1ccc(Cl)cc1)c1ccsc1)C1CCN(Cc2ccc(Oc3ccccc3)cc2)CC1,inactive
22,COc1ccc(NC(=O)Nc2ccc3c(c2)CC(=O)N([C@H](C)CO)C[C@@H](C)[C@@H](CN(C)Cc2ccc(C(=O)Nc4ccccc4N)cc2)O3)cc1,active

row,SMILES,cytotoxicity call
1,COc1cc2c(cc1OC)[C@@]13ON=C(c4ccc(OCCOC(=O)NCCCCCC(=O)NO)cc4)[C@@H]1CCN3CC2,inactive
2,CC(=O)Nc1ccc(C(=O)NN)cc1,inactive
3,C[C@@H]1CCCCO[C@H](CN(C)S(=O)(=O)c2ccc(Cl)cc2)[C@@H](C)CN([C@H](C)CO)C(=O)c2cc(NC(=O)Nc3ccc(C(F)(F)F)cc3)ccc2O1,active
4,C[C@H](CO)N1C[C@H](C)[C@H](CN(C)Cc2ccc(Cl)c(Cl)c2)Oc2ccc(NC(=O)Nc3cccc4ccccc34)cc2CC1=O,inactive
5,CNc1ccc(-c2nc(N3CCOCC3)c3sc(CN(C)c4ncc(C(=O)NO)cn4)cc3n2)cn1,active
6,C[C@H]1CN([C@@H](C)CO)C(=O)c2cc(NC(=O)NC3CCCCC3)ccc2O[C@H]1CN(C)C(=O)Nc1ccc(C(F)(F)F)cc1,inactive
7,COc1ccc([Si](C)(C)[C@H]2[C@H](CC(=O)N3CCC[C@H]3CO)O[C@@]3(C(=O)N(Cc4cccc(N5C(=O)COc6ccccc65)c4)c4ccccc43)[C@@H]2C)cc1,inactive
8,O=C(C[C@@H]1C=C[C@H](NC(=O)C2CCC2)[C@H](CO)O1)NCCCN1CCOCC1,inactive
9,C[C@@H]1CN([C@@H](C)CO)C(=O)c2cc(NC(=O)Cc3cn(C)c4ccccc34)ccc2O[C@@H]1CN(C)C(=O)Nc1ccc(C(F)(F)F)cc1,inactive
10,C[C@@H]1CN([C@H](C)CO)C(=O)c2cc(NS(=O)(=O)c3ccc(Cl)cc3)ccc2O[C@@H](C)CCCCO[C@H]1CN(C)Cc1ccc2c(c1)OCO2,inactive
11,C[C@@H]1CN([C@@H](C)CO)C(=O)Cc2cc(NC(=O)Nc3ccccc3)ccc2O[C@@H]1CN(C)Cc1ccc(Oc2ccccc2)cc1,active
12,C[C@@H]1CN([C@H](C)CO)C(=O)c2cc(C#Cc3ccccn3)cnc2O[C@H]1CN(C)C(=O)CCN1CCCCC1,inactive
13,C[C@H](CO)N1C[C@H](C)[C@H](CN(C)Cc2ccc(C(F)(F)F)cc2)Oc2ccc(NC(=O)Cc3ccccc3)cc2CC1=O,active
14,C[C@H]1CN([C@@H](C)CO)C(=O)Cc2cc(NC(=O)Nc3ccc(C(F)(F)F)cc3)ccc2O[C@@H]1CN(C)C(=O)Nc1ccc2c(c1)OCO2,inactive
15,CNC[C@H]1OCCCC[C@@H](C)Oc2ccc(NC(=O)Nc3cccc4ccccc34)cc2C(=O)N([C@H](C)CO)C[C@H]1C,inactive
16,Cc1ccc(S(=O)(=O)Nc2ccc3c(c2)CC(=O)N([C@H](C)CO)C[C@H](C)[C@H](CN(C)S(=O)(=O)c2ccccc2)O3)cc1,inactive
17,COc1ccc2c3c([nH]c2c1)[C@H](CO)N(C[C@]13CN(C1)S(=O)(=O)c1cccs1)C(=O)c1ccccc1,inactive
18,C[C@H]1CN([C@@H](C)CO)C(=O)c2cc(NC(=O)CCN3CCOCC3)ccc2O[C@@H]1CN(C)C(=O)Nc1ccc(F)cc1,inactive
19,COc1ccc(S(=O)(=O)Nc2ccc3c(c2)C(=O)N([C@@H](C)CO)C[C@H](C)[C@@H](CN(C)Cc2ccc4c(c2)OCO4)OCCCC[C@H](C)O3)cc1,inactive
20,Cc1ccc(S(=O)(=O)Nc2ccc3c(c2)C(=O)N([C@@H](C)CO)C[C@@H](C)[C@@H](CN(C)C(=O)Nc2ccc(C(F)(F)F)cc2)OCCCC[C@H](C)O3)cc1,inactive
